High-throughput results: PubChem, Broad Institute
PDI turbidity – blocks human protein disulfide isomerase activity; inhibition, % at 10 µM; P07237; AID 588391; PDI insulin aggregation turbidity, A650, 90 min; 0.052% of 350,000 active;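 active = mean inhibition across replicates of 30% or more, whatever share of single replicates reach that level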
ERp5 block – blocks human ERp5 reductase activity on insulin. ERp5 insulin aggregation, absorbance 650 nm, 90 min. inhibition, % at 9.99 µM. 0.05% of 350,000 active. AID 651711;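 active = mean replicate inhibition above about 25%, with every replicate also reaching it, limit read from the data, passing the limit was not always enough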
Target sequence (Q15084 whole entry, looked up): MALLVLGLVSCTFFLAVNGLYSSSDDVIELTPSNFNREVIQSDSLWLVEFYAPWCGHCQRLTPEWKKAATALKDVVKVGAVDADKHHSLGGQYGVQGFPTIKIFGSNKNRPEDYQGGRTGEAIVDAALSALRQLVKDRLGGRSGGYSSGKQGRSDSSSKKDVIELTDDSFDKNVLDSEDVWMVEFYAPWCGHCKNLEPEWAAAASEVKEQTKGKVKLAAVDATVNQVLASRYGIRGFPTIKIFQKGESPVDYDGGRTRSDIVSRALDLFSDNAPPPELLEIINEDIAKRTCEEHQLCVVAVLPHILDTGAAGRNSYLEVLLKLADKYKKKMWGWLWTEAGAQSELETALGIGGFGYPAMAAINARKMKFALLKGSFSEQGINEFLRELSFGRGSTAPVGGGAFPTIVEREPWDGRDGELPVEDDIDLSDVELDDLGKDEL
SIRT5 block – sirtuin-5 (human) deacylase inhibition; Q9NXA8; Purified SirT5, succinyl-peptide AMC, trypsin-coupled fluorescence; inhibition, % at 15 µM; 1.1% of 330,000 active; in the data active = inhibition above about 15%
Rtt109 Vps75 – C. albicans Rtt109 histone acetyltransferase inhibition; purified Rtt109/Vps75, ThioGlo CoA-SH fluorescence, 4 h; inhibition, % at 34.9 µM; 0.16% of 330,000 active; AID 540336;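 active = inhibition of at least 50% in every replicate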
DENV2 CPE rescue – DENV2-induced cell death inhibition. AID 651640. DENV2-infected cells, cytopathic effect rescue, plate reader. 1.7% of 350,000 active. CPE inhibition, % at 9.99 µM; in the data active = CPE inhibition above about 20%, passing the limit was not always enough; tested in BHK-21 cells;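 note: 0% = median of neutral control wells and 100% = median of positive control wells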
* hit, by the source's call; ? = inconclusive; . = no result shown. Rows were chosen to be rich in hits. Some 2.3% of all compounds tested hit in one or more screens of this group.

SMILES	PDI turbidity	ERp5 block	SIRT5 block	Rtt109 Vps75	DENV2 CPE rescue
Cc1sc2ncnc(N3CCC(C(=O)Nc4ccc(Cl)cc4Cl)CC3)c2c1C	-6	-9	-1	.	30*
O=C(NNC(=O)c1ccccc1F)c1ccc(-c2ccccc2Cl)o1	0	2	-1	.	21*
COCC#Cc1ccc([C@H]2[C@H]3CN(Cc4cncnc4)CCCCN3[C@H]2CO)cc1	.	-1	2	.	21*
COc1ccc(-c2cc3ccccc3[nH]2)cc1	-2	1	-3	-6	2
C[C@H]1CN([C@@H](C)CO)C(=O)c2cc(-c3ccncc3)cnc2O[C@H]1CN(C)C(=O)c1ccncc1	.	2	16*	.	-6
O=C1C(Cl)=C(N2CCOCC2)C(=O)N1c1cccc(C(F)(F)F)c1	0	-10	1	?	-1
COc1ccc(C#Cc2ccc3c(c2)[C@@H]2[C@@H](CCN2C(=O)C2CCC2)[C@@H](CO)N3)cc1	.	-1	1	.	12
O=C(Cc1ccccn1)N[C@H]1CC[C@H](CCn2cc(-c3cccnc3)nn2)O[C@@H]1CO	.	3	0	.	58*
COc1cccc(C(=O)Oc2cc(C)[nH]c(=O)c2[N+](=O)[O-])c1OC	-11	-3	0	6	101*
COc1ccc(NC(=O)N(C)C[C@H]2Oc3ncc(C#CCN(C)C)cc3C(=O)N([C@@H](C)CO)C[C@@H]2C)cc1	.	1	22*	.	.
O=C(C[C@@H]1CC[C@@H]2[C@H](COC[C@H](O)CN2Cc2ccccc2F)O1)NC1CCC1	.	.	.	.	8
COc1cccc(NC(=O)CN(C)CC(=O)NCc2ccc(F)cc2)c1	-1	3	5	-3	3
O=C(O)c1cc(C(=O)O)cc(-c2ccc(/C=c3/sc4nc5ccccc5n4c3=O)o2)c1	.	.	.	0	.
COc1cccc(CN2CCC(C(=O)N3CCN(Cc4ccc5c(c4)OCO5)CC3)CC2)c1	-4	-14	17*	0	5
O=C1CCN(Cc2ccc(Br)cc2)CCN1CCO	-2	4	.	4	29*
C[C@@H]1CN([C@H](C)CO)C(=O)c2cccc(NC(=O)Nc3cccc4ccccc34)c2O[C@H]1CN(C)C(=O)Nc1ccc(C(F)(F)F)cc1	.	62*	-3	.	15
C[C@@H]1CN([C@H](C)CO)C(=O)c2cc(Br)cnc2O[C@@H]1CN(C)Cc1cccc(F)c1	.	7	-8	.	0
O=C(CSc1cn[nH]n1)Nc1cccc(C(=O)O)c1	1	25	0	81*	2
CCCC#Cc1ccc([C@@H]2[C@@H](CO)N3C(=O)CN(C(=O)Nc4ccc(F)cc4)C[C@H]23)cc1	.	2	-1	.	36*
CO[C@@H](CN(C)C(=O)c1cnccn1)[C@H](C)CN([C@@H](C)CO)S(=O)(=O)c1ccc(F)cc1	.	2	1	.	27*
C[C@@H]1CN([C@@H](C)CO)S(=O)(=O)c2ccc(C#Cc3ccc(F)cc3)cc2O[C@@H]1CN(C)C(=O)NC1CCCC1	.	15	7	.	-20
CO[C@H]1CN(C)C(=O)c2cc(NS(C)(=O)=O)ccc2OC[C@H](C)N(CC2CC2)C[C@H]1C	.	0	-3	.	-2
COc1ccc2c3c(n(C)c2c1)[C@@H](CO)N(Cc1ccncc1)CC31CN(C(=O)Cc2ccncc2)C1	.	-6	.	.	8
CCSc1ncc(Cl)c(C(=O)Nc2ccccc2C)n1	1	1	33*	-4	-1
CC(C)CC#Cc1cnc2c(c1)C(=O)N([C@H](C)CO)C[C@H](C)[C@H](CN(C)Cc1ccccc1)O2	.	-5	-1	.	23*
SMILES	PDI turbidity	ERp5 block	SIRT5 block	Rtt109 Vps75	DENV2 CPE rescue
C[C@@H]1CN([C@@H](C)CO)C(=O)Cc2cc(NS(=O)(=O)c3ccc(F)cc3)ccc2O[C@@H]1CN(C)Cc1ccc(C(F)(F)F)cc1	.	0	18*	.	1
C[C@H]1CN([C@@H](C)CO)C(=O)c2cccc(NC(=O)Nc3ccc(F)cc3)c2O[C@@H]1CN(C)C(=O)Nc1ccc(C(F)(F)F)cc1	.	-4	6	.	57*
Cc1noc(C)c1NC(=O)Nc1ccc2c(c1)CC(=O)N([C@@H](C)CO)C[C@@H](C)[C@@H](CN(C)C(=O)Nc1ccccc1)O2	.	-11	-7	.	-8
Cc1noc(C)c1NC(=O)Nc1ccc2c(c1)C(=O)N([C@@H](C)CO)C[C@@H](C)[C@@H](CN(C)C(=O)Nc1ccccc1)OCCCC[C@@H](C)O2	.	-2	0	.	22*
COc1ccccc1-c1ccc2c(c1)O[C@H](CN(C)C(=O)c1cccnc1)[C@H](C)CN([C@H](C)CO)S2(=O)=O	.	-1	-1	.	-2
CCN(C)C1CN(Cc2cn(Cc3ccccc3)nn2)S(=O)(=O)C1 (configuration not stated)	.	-8	-1	.	21*
C/C=C/c1ccc([C@H]2[C@H]3CN(S(=O)(=O)c4cccs4)CCCCN3[C@H]2CO)cc1	.	3	7	.	7
Cc1ccc(C(=O)OCC(=O)N(C)c2c(N)n(Cc3ccccc3)c(=O)[nH]c2=O)s1	-1	-5	1	-1	36*
CC(=O)N1CCCCN2[C@H](CO)[C@H](c3ccc(-c4cccc(C)c4)cc3)[C@H]2C1	.	0	1	.	-5
C[C@H](CO)N1C[C@H](C)[C@H](CN(C)Cc2ccc(C(F)(F)F)cc2)OCCCC[C@H](C)Oc2ccc(NC(=O)Cc3ccccc3)cc2C1=O	.	0	1	.	8
O=C(C[C@H]1CC[C@@H](NC(=O)C2CCC2)[C@@H](CO)O1)Nc1nccs1	.	4	-3	.	9
C[C@@H]1CCCCO[C@@H](CN(C)S(=O)(=O)c2ccccc2)[C@@H](C)CN([C@@H](C)CO)C(=O)c2cc(NC(=O)Nc3ccc4c(c3)OCO4)ccc2O1	.	4	-5	.	12
CC(C)NC(=O)Nc1ccc2c(c1)C(=O)N([C@H](C)CO)C[C@@H](C)[C@H](CN(C)Cc1ccc(C(F)(F)F)cc1)O2	.	-1	15*	.	7
COc1ccc(C(NC(=O)C2CCN(CCc3ccccc3)CC2)c2ccccn2)cc1 (configuration not stated)	-1	11	15*	.	2
C[C@H](CO)N1C[C@H](C)[C@H](CN(C)CC2CC2)OCCCC[C@H](C)Oc2ccc(NC(=O)Nc3ccc4c(c3)OCO4)cc2C1=O	.	8	1	.	1
O=S(=O)(c1ccc2c(c1)OCCO2)N1CCN(S(=O)(=O)c2c(F)cc(F)cc2F)CC1	-4	-1	.	-3	-14
C[C@H](O)C#Cc1ccc2c(c1)O[C@H](CN(C)Cc1ccccc1)[C@@H](C)CN([C@H](C)CO)S2(=O)=O	.	5	0	.	4
CCCC#Cc1ccc2c(c1)O[C@@H](CN(C)C(=O)c1ccccc1F)[C@@H](C)CN([C@@H](C)CO)S2(=O)=O	.	4	17*	.	-12
